# Laboratory results: PubChem BioAssay
# Test system: not listed separately
# Test: probe aInhba binding on compound microarray – biochemical, small-molecule microarray, 635/667 nm fluorescence, primary screen (AID 1148);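 also: score merges 667nm spot fluorescence with signal-to-noise for antibody binding to printed compounds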
# Details: higher = more signal
row,SMILES,composite z-score
1,COC(=O)[C@@]1(CCC(=O)OC(C)(C)C)N=C(c2ccc(OCCCO)cc2)O[C@H]1c1ccccc1N=[N+]=[N-],-0.101
2,COC(=O)[C@@]1(Cc2ccc(OC)cc2)[C@H]2c3cc(C(=O)N(C)C)n(Cc4ccccn4)c3C[C@H]2CN1C(=O)c1ccccc1,0.322
3,CCCC[C@@H]1C[C@H]1[C@@H](NC(=O)c1ccccc1)c1ccc(C(=O)OC)cc1,-0.018
4,CCCCCCc1nc(-c2ccc(OC)nc2)cc2c1[Si](C(C)C)(C(C)C)O[C@H]2c1ccccc1,0.136
5,COC(=O)C(CC#Cc1ccc2c(c1)[C@]1(C(=O)N2)[C@H](C(=O)Nc2nc3ccccc3s2)[C@H]2C(=O)O[C@H](c3ccccc3)[C@H](c3ccccc3)N2[C@@H]1c1ccccc1OCCO)C(=O)OC,0.12
6,CN(C)C(=O)[C@@]1(CCS(=O)(=O)c2ccccc2)COC(c2ccc(OCCCO)cc2)=N1,0.0589
7,COc1ccc(C#Cc2ccc3c(c2)[C@]2(C(=O)N3)[C@H](C(=O)Nc3nc4ccccc4s3)[C@H]3C(=O)O[C@H](c4ccccc4)[C@H](c4ccccc4)N3[C@@H]2c2ccc(O)cc2)cc1,1.43
8,C=C(CC1([C@@H](NP(=O)(c2ccccc2)c2ccccc2)[C@H]2C[C@@H]2CCCC)CC1)c1ccccc1,0.374
9,C=CCN1C(=O)[C@@]2(CC=C)N=C(c3ccc(OCCCO)cc3)O[C@H]2c2ccccc21,0.33
10,CCCC[C@@H]1C[C@H]1[C@@H](NC(=O)c1ccco1)c1ccc(-c2ccccc2)cc1,0.033
11,C=C(C)[C@@H]1CC=C(C(O)C2C=CC3C(=O)N(C)C(=O)C3N2Nc2ccccc2)CC1 (some centres not stated),0.0013
12,O=C1C2C=CC(C(O)Cc3ccccc3)N(n3cnnc3)C2C(=O)N1Cc1ccccc1 (configuration not stated),-0.0118
13,C=C(COC)/C(=C/C[C@@H](OC(C)=O)c1ccc(OCCO)cc1)c1cnc2ccccc2c1,-0.0403
14,COCCOC(=O)N1C(=O)[C@@]2(c3cc(C#CCNC(N)=O)ccc31)[C@H](C(=O)N1CCN(c3ncccn3)CC1)[C@H]1C(=O)O[C@H](c3ccccc3)[C@H](c3ccccc3)N1[C@@H]2c1ccc(OCCO)cc1,0.0154
15,C=CCOC(=O)[C@@H]1[C@H]2C(=O)O[C@H](c3ccccc3)[C@H](c3ccccc3)N2[C@H](c2ccc(OCCOC(=O)[C@@H]3C[C@@H]4C(=O)NCC(=O)N4[C@@H]3c3ccc(O)cc3)cc2)[C@@]12C(=O)Nc1ccc(I)cc12,0.029
16,CC#CC(=O)Oc1ccccc1C=CC(=O)OCC,-0.206
17,CCCC[C@@H]1C[C@H]1[C@@H](NC(=O)c1ccco1)c1ccccc1C(F)(F)F,2.01

# Molecular target: Torsin-1A (Homo sapiens) (UniProt O14656)
# Test: TOR1A wild-type binding on microarray – cell lysate, small-molecule microarray, lysate, 635/667 nm, primary screen (AID 1149)
# Details: COS7 hTOR1A-WT lysate, 635 nm fluorescence, higher = more signal
# Chain of Torsin-1A (Homo sapiens) (O14656 whole entry, looked up): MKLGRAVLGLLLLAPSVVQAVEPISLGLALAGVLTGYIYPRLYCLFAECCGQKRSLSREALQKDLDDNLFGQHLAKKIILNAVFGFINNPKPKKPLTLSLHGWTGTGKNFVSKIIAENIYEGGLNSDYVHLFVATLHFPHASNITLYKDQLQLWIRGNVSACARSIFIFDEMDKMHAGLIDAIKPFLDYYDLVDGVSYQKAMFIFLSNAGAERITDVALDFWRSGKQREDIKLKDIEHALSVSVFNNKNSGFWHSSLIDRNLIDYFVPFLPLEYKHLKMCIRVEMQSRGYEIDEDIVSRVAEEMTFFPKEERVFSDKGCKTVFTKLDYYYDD
row,SMILES,composite z-score
1,COCCOC(=O)N1C(=O)[C@@]2(c3ccccc31)[C@H](c1ccc(O)cc1)N1[C@H](c3ccccc3)[C@H](c3ccccc3)OC(=O)[C@H]1[C@@H]2C(=O)Nc1nc2ccccc2s1,0.514
2,C=CCOC(=O)[C@H]1[C@@H]2C(=O)O[C@@H](c3ccccc3)[C@@H](c3ccccc3)N2[C@@H](c2ccc(OCCOC(=O)[C@H]3C[C@H]4C(=O)N[C@@H](CCCCN(C)C)C(=O)N4[C@H]3c3ccc(O)cc3)cc2)[C@]12C(=O)Nc1ccc(I)cc12,1.94
3,NC(=O)[C@@H]1[C@H]2C(=O)O[C@H](c3ccccc3)[C@H](c3ccccc3)N2[C@H](c2ccc(O)cc2)[C@@]12C(=O)Nc1ccccc12,-2.99
4,CC(C)C[C@@H]1NC(=O)[C@H](C(C)C)NC(=O)[C@@]23C(=O)N[C@@H](Cc4ccccc4)C2[C@H](C)[C@@]2(C)O[C@H]2C3/C=C/CC/C=C/CNC1=O (some centres not stated),0.356
5,COC(=O)C(CC#Cc1ccc2c(c1)[C@]1(C(=O)N2)[C@H](c2ccc(OCCO)cc2)N2[C@H](c3ccccc3)[C@H](c3ccccc3)OC(=O)[C@H]2[C@@H]1C(=O)Nc1nc2ccccc2s1)C(=O)OC,1.36
6,O=C1NC(=O)C2C1C=CC(C(O)c1cc(C(F)(F)F)cc(C(F)(F)F)c1)N2Nc1ccccn1 (configuration not stated),-0.138
7,Cc1ccc(S[C@]2(C(=O)NCCCN(C)C)CC(=O)N(Cc3cc(C(F)(F)F)cc(C(F)(F)F)c3)[C@@H]2c2ccc(CO)cc2I)cc1,-0.314
8,C=C(C(=O)CC[C@@H](OC(=O)c1cccnc1)c1ccccc1OCCO)C(C)C,0.784
9,COc1cc(NN2C(C(O)c3ccco3)C=CC3C(=O)N(c4ccccc4)C(=O)C32)cc(OC)c1OC (configuration not stated),-0.967
10,COC(=O)[C@@]1(Cc2ccc(OC)cc2)[C@H]2c3cc(C(=O)N(C)C)n(CCc4ccccn4)c3C[C@H]2CN1C(=O)c1ccccc1,-0.128
11,O=C(NC1CC1)[C@@H]1c2ccccc2C(=O)N(Cc2ccccc2Cl)[C@H]1c1ccc(CO)cc1,0.725
12,COC(=O)[C@@]1(Cc2ccc(F)cc2)[C@H]2c3cc(C(=O)N(C)C)n(Cc4ccccc4)c3C[C@H]2CN1C(=O)c1ccccc1,-0.243
13,O=C1C2C=CC(C(O)CCc3ccccc3)N(Nc3ccccc3F)C2C(=O)N1c1ccccc1 (configuration not stated),0.204
14,C=C[C@H](CO[Si](CC)(CC)CC)N(Cc1ccc(OC(C)=O)c(OC)c1)S(=O)(=O)c1ccc(Br)cc1,0.837
15,O=C1O[C@@H](c2ccccc2)[C@@H](c2ccccc2)N2[C@@H](c3ccccc3OCCO)[C@]3(C(=O)Nc4ccc(C#CC5=CCCCC5)cc43)[C@@H](C(=O)N3CCCCCCC3)[C@H]12,2.81
16,CCOC(=O)[C@H]1C/C=C/C[C@H](C(=O)OCC)C(=O)O[C@H]2[C@@H](OC)O[C@H](CO)[C@@H](OC(=O)c3c(OC)cccc3OC)[C@@H]2OC1=O,0.292
17,CCC(CC)C(O)C1C=CC2C(=O)NC(=O)C2N1Nc1ccc(Cl)cc1Cl (configuration not stated),-0.167
18,CCOC(=O)C[C@H]1[C@H](OC(=O)c2ccc(C(=O)c3ccccc3)cc2)[C@@H](NC(=O)c2ccc3ccccc3c2)c2cc(OCCCO)ccc2N1C(=O)Cc1ccc(OC)cc1,1.08

row,SMILES,composite z-score
1,COC(=O)[C@@]1(CCC(=O)OC(C)(C)C)N=C(c2ccc(OCCCO)cc2)O[C@H]1c1ccccc1N=[N+]=[N-],-0.184
2,COC(=O)[C@@]1(Cc2ccc(OC)cc2)[C@H]2c3cc(C(=O)N(C)C)n(Cc4ccccn4)c3C[C@H]2CN1C(=O)c1ccccc1,0.192
3,CCCC[C@@H]1C[C@H]1[C@@H](NC(=O)c1ccccc1)c1ccc(C(=O)OC)cc1,-2.83
4,CCCCCCc1nc(-c2ccc(OC)nc2)cc2c1[Si](C(C)C)(C(C)C)O[C@H]2c1ccccc1,0.0114
5,COC(=O)C(CC#Cc1ccc2c(c1)[C@]1(C(=O)N2)[C@H](C(=O)Nc2nc3ccccc3s2)[C@H]2C(=O)O[C@H](c3ccccc3)[C@H](c3ccccc3)N2[C@@H]1c1ccccc1OCCO)C(=O)OC,0.25
6,CN(C)C(=O)[C@@]1(CCS(=O)(=O)c2ccccc2)COC(c2ccc(OCCCO)cc2)=N1,1.24
7,COc1ccc(C#Cc2ccc3c(c2)[C@]2(C(=O)N3)[C@H](C(=O)Nc3nc4ccccc4s3)[C@H]3C(=O)O[C@H](c4ccccc4)[C@H](c4ccccc4)N3[C@@H]2c2ccc(O)cc2)cc1,1.41
8,C=C(CC1([C@@H](NP(=O)(c2ccccc2)c2ccccc2)[C@H]2C[C@@H]2CCCC)CC1)c1ccccc1,0.443
9,C=CCN1C(=O)[C@@]2(CC=C)N=C(c3ccc(OCCCO)cc3)O[C@H]2c2ccccc21,0.537
10,CCCC[C@@H]1C[C@H]1[C@@H](NC(=O)c1ccco1)c1ccc(-c2ccccc2)cc1,0.618
11,C=C(C)[C@@H]1CC=C(C(O)C2C=CC3C(=O)N(C)C(=O)C3N2Nc2ccccc2)CC1 (some centres not stated),0.425
12,O=C1C2C=CC(C(O)Cc3ccccc3)N(n3cnnc3)C2C(=O)N1Cc1ccccc1 (configuration not stated),-0.0992
13,C=C(COC)/C(=C/C[C@@H](OC(C)=O)c1ccc(OCCO)cc1)c1cnc2ccccc2c1,-0.148
14,COCCOC(=O)N1C(=O)[C@@]2(c3cc(C#CCNC(N)=O)ccc31)[C@H](C(=O)N1CCN(c3ncccn3)CC1)[C@H]1C(=O)O[C@H](c3ccccc3)[C@H](c3ccccc3)N1[C@@H]2c1ccc(OCCO)cc1,1.44
15,C=CCOC(=O)[C@@H]1[C@H]2C(=O)O[C@H](c3ccccc3)[C@H](c3ccccc3)N2[C@H](c2ccc(OCCOC(=O)[C@@H]3C[C@@H]4C(=O)NCC(=O)N4[C@@H]3c3ccc(O)cc3)cc2)[C@@]12C(=O)Nc1ccc(I)cc12,0.877
16,CC#CC(=O)Oc1ccccc1C=CC(=O)OCC,-0.402
17,CCCC[C@@H]1C[C@H]1[C@@H](NC(=O)c1ccco1)c1ccccc1C(F)(F)F,0.408
